Compounds with a hit are over-represented: about 9.2% of the library has one in this group of screens.
ELG1 genotoxic: induces genotoxicity in HEK293T cells with luciferase-tagged ELG1; HEK293T ELG1-luciferase reporter, luminescence, 16 h; Potency, µM (series often up to 46 µM), for the others: at the top dose activity change, positive = activation, most hits filed as activators; actives 1.3% (n = 330,000); AID 504466; note: % of control where 0% means no effect; nearly all actives have a fitted effect of over 60% in size
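Genotoxicity was scored as increased ELG1-luciferase reporter signal, measured by ONE-Glo luminescence (30 min, room temperature). Compound or vehicle exposure of the HEK293T reporter cells lasted 16 hr at 37°C.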
SMN2 splice enh: SMN2 splice variant enhancement; HEK293 SMN2-luciferase splicing reporter, luminescence, 30-36 h; actives 2.8% (n = 210,000); Potency, µM (series often up to 46.1 µM), for inactives: at the highest dose activity change, positive = activation, usual class: activators; AID 1458; note: % of control where 0% means no effect; nearly all actives have a fitted effect of over 55% in size
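HEK293 cells carry an SMN2 minigene-luciferase reporter in which exon 7 inclusion puts luciferase in frame. Cells were seeded at 2000 cells/well, attached for 10-12 hours, then exposed to compounds for 30-36 hours at 37C before ONE-Glo luminescence.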
ELG1 repair inh: ELG1-dependent DNA repair inhibition. HEK293T ELG1-luciferase reporter, luminescence, 16 h; DNA damage induced by 5-fluorouridine. Potency, µM (titrated, usually from 46.1 µM), for the others: at the highest dose activity change, negative = inhibition, hits mostly inhibitors. actives 2.3% (n = 330,000). AID 504467; note: % is set by controls: 0 for no effect and ±100 for the full control effect; nearly all actives have a fitted effect of over 55% in size
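Luminescence from the luciferase reporter, measured 30 min after ONE-Glo reagent at room temperature, was the read-out. Beforehand, 2,000 cells per well were exposed for 16 hr at 37 °C to 5-fluorouridine together with compound or vehicle.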
NPC1 promoter act: activators of NPC1 promoter; Huh7 NPC1 promoter luciferase reporter, 24 h; Potency, µM (highest dose often 9.22 µM), for the others: at the highest dose activation, actives largely listed as activators; actives 2.4% (n = 320,000); AID 485313; note: % of control where 0% means no effect; nearly all actives have a fitted effect of over 60% in size
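Cells: Huh7 expressing luciferase under the NPC1 promoter, 1500/well. Seeded 2 h, compound added, incubated 24 h at 37 °C. Luciferase reagent, 10 min ambient, then luminescence.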
Rab9 promoter act: activates the Rab9 promoter | Huh7 Rab9 promoter-luciferase reporter, luminescence, 24 h | Potency, µM (series often up to 9.22 µM), without a hit: top-dose activation, negative = inhibition, actives largely listed as activators | actives 2.8% (n = 320,000); note: % of control where 0% means no effect; nearly all actives have a fitted effect of over 60% in size
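Luminescence read-out: Huh7 cells stably expressing Rab9-luciferase, treated 24 h with compound at 37 °C, then lysed with luciferase reagent for 10 min at ambient before reading.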
FLuc counter: inhibits or activates purified firefly luciferase, miR-21 counter-screen; P08659; purified FLuc, Km substrates, luminescence inhibition; Potency, µM (top dose mostly 57.5 µM), for inactives: at the top dose activity change, negative = inhibition, most hits filed as inhibitors; actives 6.9% (n = 360,000);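 note: plate controls were vehicle for no effect and reference inhibitor for full effect; nearly all actives have a fitted effect of over 55% in size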
Target sequence (P08659 whole entry, looked up): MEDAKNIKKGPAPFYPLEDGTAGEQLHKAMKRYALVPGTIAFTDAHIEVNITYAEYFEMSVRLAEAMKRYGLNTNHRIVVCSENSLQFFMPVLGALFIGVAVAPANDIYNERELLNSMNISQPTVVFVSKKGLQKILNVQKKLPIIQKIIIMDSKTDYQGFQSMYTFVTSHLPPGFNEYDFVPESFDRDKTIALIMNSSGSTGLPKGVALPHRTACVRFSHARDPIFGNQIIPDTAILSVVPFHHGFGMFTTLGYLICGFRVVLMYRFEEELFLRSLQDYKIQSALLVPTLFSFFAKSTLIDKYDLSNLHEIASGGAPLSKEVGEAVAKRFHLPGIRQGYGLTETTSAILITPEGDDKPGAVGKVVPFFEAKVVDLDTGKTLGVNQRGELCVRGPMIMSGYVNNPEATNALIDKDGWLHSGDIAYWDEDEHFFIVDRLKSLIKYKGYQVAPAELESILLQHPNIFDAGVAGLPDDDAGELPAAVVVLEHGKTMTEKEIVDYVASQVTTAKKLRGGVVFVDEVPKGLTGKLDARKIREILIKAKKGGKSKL
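Purified P. pyralis luciferase (10nM final) with 10uM D-luciferin and 10uM ATP (Km levels) in 50mM Tris acetate pH 7.5, 10mM Mg acetate, 0.01% Tween-20, 0.05% BSA; qHTS 6-point titration, ~60 µM downward; luminescence read.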
Starred values were filed as active, the others as inactive; ? = inconclusive; · = no result shown; [ ] = another dose, or the depositor's remark. Calls come from the whole dose curve; as a rule, active = well fitted curve in the direction sought with a large enough effect; inconclusive = small, poorly fitted or top-dose-only effect, or another doubt; inactive = no such curve, though single readings can be large; an effect the other way counts as inactive or inconclusive. Potency is the fitted concentration of half-maximal effect.

SMILES | ELG1 genotoxic | SMN2 splice enh | ELG1 repair inh | NPC1 promoter act | Rab9 promoter act | FLuc counter
CC1CCc2sc(C(=O)N=Nc3c(O)[nH]c4ccccc34)cc2C1 (stereo not given) | 7% | ? | ? | 7% | 12% | ?
Cc1noc(C)c1NC(=O)N(C)C[C@H]1Oc2c(NC(=O)C3CCCCC3)cccc2C(=O)N([C@H](C)CO)C[C@@H]1C | 0% | · | 11% | · | · | ·
O=C(COC(=O)c1ccc([N+](=O)[O-])cc1)NC12CC3CC(CC(C3)C1)C2 | 0% | · | 0% | · | · | ·
COc1cccc(CN2CCc3nc(Nc4ccc5c(c4)OCCO5)ncc3C2)c1 | · | · | · | · | · | 24µM*
Cc1cc(C(=O)COc2cccnc2[N+](=O)[O-])c(C)n1-c1ccccc1F | 5% | · | ? | 23% | 12% | 6µM*
COc1ccc(C(=O)C(C)Oc2cccc(NC(=O)c3cccc([N+](=O)[O-])c3)c2)cc1 (stereo not given) | -2% | -13% | 15µM* | 0% | 1% | -8%
CCOc1ccc(C(=O)Nc2ccc(Cl)cn2)cc1Cl | ? | ? | ? | 2.5µM* | 2.5µM* | 4.8µM*
Cc1ccnc(NC(=O)c2ccc3c(c2)C(=O)N(CCC(C)C)C3=O)c1 | 13% | · | ? | 27% | 10% | ?
COc1cc(OC)c(OC)cc1/C=C1/Cc2ccccc2C1=O | 3% | · | 8% | -9% | -4%[1.84 µM] | 5%
COc1ccc(-c2csc(C)n2)cc1Br | ? | 17% | ? | 14% | 25% | 15µM*
CN1CCN(c2ccc(S(=O)(=O)N3CCCCC3)cc2NC(=O)Cc2c(F)cccc2Cl)CC1 | 1% | · | 10% | -1% | -11% | 5%
Cc1ccc(S(=O)(=O)Nc2ccc3c(c2)n(C)c(=O)n3C)c(C)c1 | ? | · | ? | -1% | -8% | -8%
CC1=C(C(=O)Nc2ccccc2)C(c2ccccc2Cl)n2ncc(C(=O)Nc3cccc(C)c3)c2N1 (stereo not given) | · | · | · | · | · | -4%
O=S(=O)(NC1CCc2ccccc21)c1ccc(S(=O)(=O)N2CCCC2)cc1 (stereo not given) | -18% | -33% | 26µM* | -1% | -2% | 3%
Cc1cccn2c(=O)cc(COc3cccc(NC(=O)c4ccccc4F)c3)nc12 | · | · | · | · | · | 0%
COc1ccc(CCNC(=O)C(=O)NCCC2CCCCN2S(=O)(=O)c2ccccc2)cc1 (stereo not given) | -1% | · | -28% | 6% | -11% | 5%
CNC(=O)c1ccc(NC(=O)c2ccc3c(=O)n4c(nc3c2)CCC4)cc1 | 0% | · | 23% | -2% | 1% | -10%
Cc1cccc(NC(=O)c2cnccn2)c1 | ? | · | 15% | 20% | 17% | -18%
Nc1nc(CSCCO)nc(Nc2ccccc2)n1 | 6% | 13% | 13% | 0% | 2% | 4%
COc1ccc(NC(=O)c2cc(-c3ccccc3)on2)cc1 | 11% | · | ? | 1% | 2% | ?
COC(=O)c1[nH]c2ccc(Br)cc2c1NC(=O)CN1CCCc2ccccc21 | 0% | -16% | 8.2µM* | -3% | -2% | -2%
O=C1N/C(=N/O)S/C1=C/c1cccnc1 | 0% | 12% | 21% | 7% | 16% | ?
Cc1nn(-c2ccccc2)c(Cl)c1C(=O)NCC1CCCO1 (stereo not given) | 1% | · | 9% | -2% | -4% | 1%
Cc1ccsc1/C=N/NC(=O)CC(=O)NCC(C)C | 2% | 1% | 5% | -7% | 19% | 2%
Cc1ccc(NC(=O)NC2CCCCC2)cc1Cl | 3.7µM* | 13µM* | ? | 3.2µM* | ? | ?
SMILES | ELG1 genotoxic | SMN2 splice enh | ELG1 repair inh | NPC1 promoter act | Rab9 promoter act | FLuc counter
COC(=O)c1cc(S(=O)(=O)N2CCN(Cc3ccccc3)CC2)cn1C | 0% | · | 3% | -2% | 4% | 2%
Cc1cccc(C(=O)Nc2sc3c(c2C(=O)O)CCCC3)c1 | 0% | 15% | ? | 23% | 28% | 15µM*
O=C(Nc1ccc(Cl)cc1)c1ccc2c(=O)n3c(nc2c1)CCCCC3 | 12% | · | ? | 15% | 19% | ?
COc1cccc(NC(=O)c2ccc3c(c2)CCCC3)c1 | 2.6µM* | · | ? | 1.4µM* | 1.4µM* | 1.2µM*
COc1ccc(-c2nc(-c3cccnc3)no2)cc1OC | ? | · | ? | ? | ? | 17µM*
CC(C)c1cc(C(=O)Nc2cccnc2)no1 | ? | 35µM* | ? | 4µM* | 2.8µM* | -2%[2.3 µM]
Cc1cc(C(=O)OCc2nnc(-c3ccccc3)o2)c(C)n1-c1ccccc1 | -21% | -55% | ? | -2% | -3% | ?
Nc1ccccc1N=c1ssnc1Cl | -1% | 11% | -1% | 12% | 1% | ?
CCN(c1ccccc1)S(=O)(=O)c1ccc(Cl)c(NC(=O)CN2CCCCCC2)c1 | -15% | · | 16µM* | -18% | -2% | -1%
COc1ccc(S(=O)(=O)NNC(=O)C(=O)NNc2ccccn2)cc1 | 4% | · | ? | -2% | 10% | -1%
Cc1cc2oc(C(=O)Nc3cccnc3)c(C)c2cc1C | 13µM* | -13% | ? | ? | ? | ?
O=C(Nc1ccc(Cl)c(Cl)c1)N1CC=CCC1 | ? | ? | ? | 2.5µM* | 3.5µM* | 12µM*
Cc1cc(=O)oc2cc(NC(=O)c3cccc(Br)c3)ccc12 | 19% | · | ? | ? | ? | 0%
COc1ccc(C(=O)Nc2ccnn2C2CCN(C(=O)c3cccnc3)CC2)cc1 | 0% | · | -2% | 2% | ? | -24%
COC(=O)c1ccc(NN=Nc2ccc(C)cc2)cc1 | ? | 11µM* | ? | 0.79µM* | 1.1µM* | 6.7µM*
S=c1nc2ccccc2c2nc(-c3ccccc3Cl)[nH]n12 | -4% | · | ? | 16% | 27% | ?
O=C(OCC(=O)c1c[nH]c2ccccc12)c1cc2ccccc2cc1O | 8% | 10% | ? | 1% | 10% | ?
O=C(COC(=O)c1ccc2ccccc2c1)NCCCc1ccccc1 | 0% | 0% | 12% | 0% | -3% | 0%
CCc1nnc(NC(=O)C2(C)COC(c3ccc(OC)cc3)OC2)s1 (stereo not given) | -13% | ? | ? | -23% | 1% | -3%
CCN1CCN(C(=O)c2ccc3c(c2)N(Cc2cccc(F)c2)C(=O)c2ccccc2S3)CC1 | · | · | · | · | · | -3%

Screens deposited in PubChem BioAssay by National Center for Advancing Translational Sciences (NCATS).
